Consider nine targets from the supplement of paper PMC10849652.

Test in all cases: log2 fold change, soluble protein after heating vs DMSO (PISA); higher = thermal stabilisation; K562 lysate, 10 uM; active = over 0.2 and 3.5 SD of the protein, either way, in both replicates (recomputed)
Compound in one assay: C#Cc1cccc(Nc2ncnc3cc(OCCOC)c(OCCOC)cc23)c1 [erlotinib]
The gist of the method: (§1)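 Pellets of K562 cells were dounce-homogenised in PBS pH 7.4 with 1 mM MgCl2, and the crude extract was held at 1 mg/mL protein for a 30 min treatment with 10 μM compound. Aliquots were heated for 3 min over 48°C-58°C and pooled before NP-40 was added to 0.5% at 4°C. The supernatant from 21,000xg for 90 min was quantified by TMTpro 16plex LC-MS/MS with channel sums equalised. Values are reported from duplicates as log-two fold change in thermal stability relative to solvent controls.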

Compound in assay [1]: C/C(=N\NC(=O)C1=CC(=CC=C1)S(=O)(=O)N2CCOCC2)/C3=C(C=CC(=C3)Cl)O
The gist of the method: as §1

Compound in assay [2]: C1=CC(=CC=C1C2=NC3=C(N2)C=C(C=C3)C(=O)N)OC4=CC=C(C=C4)Cl
The gist of the method:
as §1

Compound in assay [3]: C1=CC2=C(C=CC(=C2)/C=C\3/C(=O)NC(=NCC4=CC=CS4)S3)N=C1
Put shortly:
as §1

Compound in assay [4]: C1=CC2=NC=CN=C2C=C1/C=C/3\C(=O)NC(=O)S3
Put shortly:
as §1

Compound in assay [5]: C1=CC=C(C=C1)C2=NC(=C(N2)C3=CC=NC=C3)C4=CC(=C(C=C4)Cl)O
Put shortly: as §1

Compound in assay [6]: C1=CC=C2C(=C1)C3=NNC4=CC=CC(=C43)C2=O
Put shortly: as §1

Compound in assay [7]: C1CCN(C1)C(=O)NC2=CC=CC(=C2)NC3=NC=C(C(=N3)NCCC4=CN=CN4)Br
The gist of the method:
as §1

Compound in assay [8]: C1CN(CCC1(CC2=CC=C(C=C2)Cl)N)C3=NC=NC4=C3C=CN4
Put shortly:
as §1

Compound in another assay: C1COCCN1CCN2C3=CC=CC=C3N=C2NC(=O)C4=CC(=CC=C4)[N+](=O)[O-] [IRAK-1-4 Inhibitor I]
Put shortly:
as §1

Of roughly 8,800 targets only a part is listed; those with a hit were picked by preference. About 0.5% of all pairs of compound and target were hits. Values without a mark were called inactive.

UniProt P78406, sequence (P78406 whole entry, looked up): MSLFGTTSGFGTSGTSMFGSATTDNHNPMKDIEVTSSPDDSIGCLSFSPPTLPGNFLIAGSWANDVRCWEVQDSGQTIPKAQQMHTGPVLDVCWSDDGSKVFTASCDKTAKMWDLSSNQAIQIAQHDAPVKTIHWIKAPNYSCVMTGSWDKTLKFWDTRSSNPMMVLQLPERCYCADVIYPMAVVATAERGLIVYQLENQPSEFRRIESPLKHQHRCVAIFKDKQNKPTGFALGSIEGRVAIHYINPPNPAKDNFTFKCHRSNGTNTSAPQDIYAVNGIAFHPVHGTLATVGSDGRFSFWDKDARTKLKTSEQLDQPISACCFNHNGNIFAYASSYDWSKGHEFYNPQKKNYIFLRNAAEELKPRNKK
UniProt O14730, sequence (O14730 whole entry, looked up): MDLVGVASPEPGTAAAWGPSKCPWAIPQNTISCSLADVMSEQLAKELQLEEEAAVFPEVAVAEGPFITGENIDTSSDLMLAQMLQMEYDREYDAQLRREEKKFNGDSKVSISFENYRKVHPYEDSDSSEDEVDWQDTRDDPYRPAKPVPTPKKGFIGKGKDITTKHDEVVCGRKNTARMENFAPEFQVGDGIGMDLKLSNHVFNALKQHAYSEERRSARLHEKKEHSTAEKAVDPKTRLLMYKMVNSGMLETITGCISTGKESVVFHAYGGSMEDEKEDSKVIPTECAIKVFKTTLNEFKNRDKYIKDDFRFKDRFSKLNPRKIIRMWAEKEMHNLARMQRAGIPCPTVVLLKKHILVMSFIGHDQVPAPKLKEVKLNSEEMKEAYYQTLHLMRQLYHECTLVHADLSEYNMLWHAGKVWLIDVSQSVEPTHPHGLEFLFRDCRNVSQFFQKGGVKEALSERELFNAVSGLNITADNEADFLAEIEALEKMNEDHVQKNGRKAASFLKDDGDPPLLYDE
UniProt Q9UL25, sequence (Q9UL25 whole entry, looked up): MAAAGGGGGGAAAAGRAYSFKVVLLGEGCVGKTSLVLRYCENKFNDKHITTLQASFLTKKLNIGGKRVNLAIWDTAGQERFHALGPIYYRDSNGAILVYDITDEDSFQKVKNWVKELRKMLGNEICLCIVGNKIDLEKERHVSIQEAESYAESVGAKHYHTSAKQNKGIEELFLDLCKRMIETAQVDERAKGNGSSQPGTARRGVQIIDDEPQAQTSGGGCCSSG
UniProt Q86X10, sequence (Q86X10 whole entry, looked up): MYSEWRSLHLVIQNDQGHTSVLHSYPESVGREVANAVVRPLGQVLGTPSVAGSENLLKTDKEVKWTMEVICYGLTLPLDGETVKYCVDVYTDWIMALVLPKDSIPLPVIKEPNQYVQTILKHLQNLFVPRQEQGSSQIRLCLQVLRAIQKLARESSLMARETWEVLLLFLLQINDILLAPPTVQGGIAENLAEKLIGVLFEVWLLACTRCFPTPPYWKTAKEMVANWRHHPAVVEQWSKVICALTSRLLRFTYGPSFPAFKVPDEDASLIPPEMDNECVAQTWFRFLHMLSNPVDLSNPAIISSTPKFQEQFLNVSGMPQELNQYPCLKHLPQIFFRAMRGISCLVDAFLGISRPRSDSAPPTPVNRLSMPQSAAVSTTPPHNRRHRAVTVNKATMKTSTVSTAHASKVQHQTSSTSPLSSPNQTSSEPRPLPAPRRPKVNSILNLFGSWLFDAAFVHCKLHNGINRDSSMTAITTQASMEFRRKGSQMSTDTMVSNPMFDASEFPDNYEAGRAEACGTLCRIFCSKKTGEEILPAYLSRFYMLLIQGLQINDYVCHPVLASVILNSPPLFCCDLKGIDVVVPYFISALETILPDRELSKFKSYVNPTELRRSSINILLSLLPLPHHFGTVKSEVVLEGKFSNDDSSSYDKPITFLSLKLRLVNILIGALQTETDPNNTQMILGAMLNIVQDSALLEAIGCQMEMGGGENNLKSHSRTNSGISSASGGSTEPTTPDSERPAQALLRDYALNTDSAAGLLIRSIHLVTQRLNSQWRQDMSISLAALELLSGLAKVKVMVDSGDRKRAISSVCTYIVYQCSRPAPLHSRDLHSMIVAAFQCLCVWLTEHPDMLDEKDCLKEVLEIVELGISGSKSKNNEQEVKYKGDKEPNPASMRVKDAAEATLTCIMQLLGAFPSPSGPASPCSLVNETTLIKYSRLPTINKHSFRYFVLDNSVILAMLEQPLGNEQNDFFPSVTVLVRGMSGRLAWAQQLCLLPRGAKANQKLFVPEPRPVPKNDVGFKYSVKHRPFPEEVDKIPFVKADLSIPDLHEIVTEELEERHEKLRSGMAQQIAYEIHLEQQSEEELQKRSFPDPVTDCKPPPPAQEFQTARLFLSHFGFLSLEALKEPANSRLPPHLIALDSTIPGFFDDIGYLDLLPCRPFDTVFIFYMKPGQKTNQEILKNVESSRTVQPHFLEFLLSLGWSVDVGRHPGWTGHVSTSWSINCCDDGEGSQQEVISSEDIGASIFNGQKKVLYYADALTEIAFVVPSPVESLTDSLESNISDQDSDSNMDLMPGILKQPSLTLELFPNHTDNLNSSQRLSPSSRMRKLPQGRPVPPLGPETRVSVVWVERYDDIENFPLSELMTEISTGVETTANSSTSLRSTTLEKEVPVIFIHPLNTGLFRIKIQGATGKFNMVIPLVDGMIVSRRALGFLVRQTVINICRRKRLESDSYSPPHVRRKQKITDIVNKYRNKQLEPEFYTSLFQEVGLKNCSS
UniProt Q6NUM9, sequence (Q6NUM9 whole entry, looked up): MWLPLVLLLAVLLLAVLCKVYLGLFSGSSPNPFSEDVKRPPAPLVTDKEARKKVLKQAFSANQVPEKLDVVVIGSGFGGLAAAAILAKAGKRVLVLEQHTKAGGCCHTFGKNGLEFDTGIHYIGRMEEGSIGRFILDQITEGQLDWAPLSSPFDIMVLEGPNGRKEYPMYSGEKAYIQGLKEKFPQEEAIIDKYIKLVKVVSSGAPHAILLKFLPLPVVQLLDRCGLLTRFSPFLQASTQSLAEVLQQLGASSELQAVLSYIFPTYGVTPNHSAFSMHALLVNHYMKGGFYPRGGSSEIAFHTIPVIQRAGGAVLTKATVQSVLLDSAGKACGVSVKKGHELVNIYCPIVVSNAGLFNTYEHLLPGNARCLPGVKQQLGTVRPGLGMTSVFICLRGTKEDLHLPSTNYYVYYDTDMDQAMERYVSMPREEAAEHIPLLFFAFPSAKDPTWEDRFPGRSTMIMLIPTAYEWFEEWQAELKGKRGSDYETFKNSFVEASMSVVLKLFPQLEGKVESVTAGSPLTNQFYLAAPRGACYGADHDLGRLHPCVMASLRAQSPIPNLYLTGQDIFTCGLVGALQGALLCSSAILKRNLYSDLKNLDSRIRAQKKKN
UniProt Q8NC42, sequence (Q8NC42 whole entry, looked up): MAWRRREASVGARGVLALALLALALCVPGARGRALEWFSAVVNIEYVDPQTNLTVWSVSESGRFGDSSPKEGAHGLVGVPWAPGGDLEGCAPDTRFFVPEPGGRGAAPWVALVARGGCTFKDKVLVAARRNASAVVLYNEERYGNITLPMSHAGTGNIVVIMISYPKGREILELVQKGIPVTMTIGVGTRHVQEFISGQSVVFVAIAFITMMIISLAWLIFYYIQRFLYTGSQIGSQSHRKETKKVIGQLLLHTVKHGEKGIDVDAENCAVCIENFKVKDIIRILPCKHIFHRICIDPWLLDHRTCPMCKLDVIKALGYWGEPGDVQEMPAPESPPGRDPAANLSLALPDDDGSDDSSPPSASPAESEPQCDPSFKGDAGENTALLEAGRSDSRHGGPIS
UniProt Q9BVS4, sequence (Q9BVS4 whole entry, looked up): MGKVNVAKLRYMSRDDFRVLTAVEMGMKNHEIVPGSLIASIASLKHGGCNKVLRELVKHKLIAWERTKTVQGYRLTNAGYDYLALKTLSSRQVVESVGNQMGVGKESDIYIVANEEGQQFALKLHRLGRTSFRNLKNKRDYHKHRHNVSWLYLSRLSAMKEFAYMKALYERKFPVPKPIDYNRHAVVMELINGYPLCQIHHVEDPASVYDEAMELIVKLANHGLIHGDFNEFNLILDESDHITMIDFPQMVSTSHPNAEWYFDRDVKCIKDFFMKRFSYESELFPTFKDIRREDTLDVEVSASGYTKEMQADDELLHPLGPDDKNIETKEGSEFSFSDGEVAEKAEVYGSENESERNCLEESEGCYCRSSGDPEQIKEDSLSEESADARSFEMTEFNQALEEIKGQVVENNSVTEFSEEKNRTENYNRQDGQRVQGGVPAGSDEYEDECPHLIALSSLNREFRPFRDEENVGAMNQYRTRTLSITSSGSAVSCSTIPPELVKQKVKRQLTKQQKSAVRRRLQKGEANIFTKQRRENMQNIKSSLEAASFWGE
UniProt P40938, sequence (P40938 whole entry, looked up): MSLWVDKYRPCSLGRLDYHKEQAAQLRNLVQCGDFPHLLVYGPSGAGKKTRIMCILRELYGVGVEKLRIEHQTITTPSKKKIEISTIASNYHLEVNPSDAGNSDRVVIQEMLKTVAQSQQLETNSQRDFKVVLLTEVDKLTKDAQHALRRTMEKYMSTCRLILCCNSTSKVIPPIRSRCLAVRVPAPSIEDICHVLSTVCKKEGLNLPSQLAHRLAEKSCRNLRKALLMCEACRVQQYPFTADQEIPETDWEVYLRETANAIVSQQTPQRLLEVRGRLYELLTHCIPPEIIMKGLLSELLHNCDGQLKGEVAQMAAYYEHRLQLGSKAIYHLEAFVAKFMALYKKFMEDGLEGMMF

With RAE1 (UniProt P78406), the log2 fold change was 0.045 with erlotinib; -0.036 in assay [1]; 0.014 in [2]; 0.046 in assay [3]; 0.012 in [4]; -0.021 in assay [5]. In addition, the log2 fold change is -0.007 in [6], -0.019 in assay [7], 0.033 in assay [8] and -0.024 with IRAK-1-4 Inhibitor I.
Regarding RIOK3 (UniProt O14730), the log2 fold change in the assay with erlotinib was 0.043; in assay [1], -0.114; in assay [2], -0.057; in [3] it was 0.029; in [4], -0.011; in assay [5], 0.023. Moreover, the log2 fold change in assay [6] was 0.092; in assay [7] it was 0.016; in assay [8] it was -0.006; in the assay with IRAK-1-4 Inhibitor I, 0.016.
On to SCML2 (UniProt Q9UQR0), for which the log2 fold change is 0.021 with erlotinib; 0.038 in assay [1]; 0.019 in [2]; 0.068 in assay [3]; -0.046 in [4]; 0 in [5]. Besides, the log2 fold change was -0.028 in assay [6], -0.003 in assay [7], 0.043 in assay [8] and -0.01 with IRAK-1-4 Inhibitor I.
As to RAB21 (UniProt Q9UL25), the log2 fold change with erlotinib was 0; in assay [1], -0.008; in [2], 0.015; in [3], 0.02; in [4], 0.02; in [5], -0.028. The log2 fold change is -0.034 in assay [6], 0.026 in [7], 0.012 in assay [8] and 0.045 with IRAK-1-4 Inhibitor I.
With RNF149 (UniProt Q8NC42), the log2 fold change with erlotinib was -0.044; in assay [1], -0.03; in [2], 0.003; in assay [3] it was -0.046; in [4] it was 0.135; in assay [5], -0.021. Also, the log2 fold change is -0.031 in assay [6] and 0.068 with IRAK-1-4 Inhibitor I.
On to RIOK2 (UniProt Q9BVS4), for which the log2 fold change in the assay with erlotinib is -0.018; in assay [1], -0.045; in assay [2], -0.015; in [3], 0.07; in assay [4], 0.038; in [5], 0.029. Moreover, the log2 fold change was 0.395 (active) in [6], -0.01 in assay [7], -0.019 in [8] and -0.005 with IRAK-1-4 Inhibitor I.
With RETSAT (UniProt Q6NUM9), the log2 fold change with erlotinib is -0.092; in assay [1], 0.054; in [2], 0.026; in assay [3] it was 0.021; in assay [4], -0.092; in assay [5] it was -0.004. Also, the log2 fold change was -0.152 in assay [6], -0.077 in assay [7], -0.052 in assay [8] and 0.148 in the assay with IRAK-1-4 Inhibitor I.
As for RFC3 (UniProt P40938), the log2 fold change was 0.05 with erlotinib; 0.01 in assay [1]; -0.034 in assay [2]; 0.024 in [3]; 0.005 in assay [4]; 0.005 in assay [5]. In addition, the log2 fold change in assay [6] is -0.027; in assay [7], -0.002; in [8], 0.049; in the assay with IRAK-1-4 Inhibitor I, 0.028.
As for RALGAPB (UniProt Q86X10), the log2 fold change was 0.024 in the assay with erlotinib; -0.047 in assay [1]; 0.051 in assay [2]; 0.018 in assay [3]; 0 in assay [4]; -0.038 in assay [5]. Further, the log2 fold change in assay [6] is -0.074; in [7], -0.008; in assay [8] it was 0.049; with IRAK-1-4 Inhibitor I it was 0.033.
